Some compounds were tested as several samples or in several runs, with calls that do not always agree. Active and inactive are the calls of the source. The calls were made as follows: active = hit-call score of the fitted dose curve at least 0.9, where 1 is the maximum; inactive = score below 0.9.
Key:
[1] = read-out: Vascular cell adhesion molecule 1 (VCAM1), VCAM1 (gene 7412); assay: BSK_CASM3C_VCAM1: BioMAP Diversity Plus: CASM3C Assay for Vascular cell adhesion molecule 1 (VCAM1) Biomarker Activity (AID 2283055); settings: primary human coronary artery smooth muscle cells; actives raise or lower the signal;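 also: VCAM-1 protein level quantified by ELISA on the cells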
[2] = read-out: Collagen III, COL3A1 (gene 1281); assay: BSK_hDFCGF_CollagenIII: BioMAP Diversity Plus: hDFCGF Assay for Collagen III Biomarker Activity (AID 2283056); settings: primary human foreskin fibroblasts; actives raise or lower the signal
How it was run: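 ELISA read-out of collagen III from human skin fibroblast cultures sampled 24 h post-dosing. Values were derived by bidirectional fitting relative to the DMSO vehicle control.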

[3] = read-out: Epidermal growth factor receptor (EGFR), EGFR (gene 1956); assay: BSK_hDFCGF_EGFR: BioMAP Diversity Plus: hDFCGF Assay for Epidermal growth factor receptor (EGFR) Biomarker Activity (AID 2283057); settings: primary human foreskin fibroblasts; actives raise or lower the signal
How it was run: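 Primary human foreskin fibroblasts were exposed to compound for 24 h, after which cell-surface EGFR was quantified by ELISA. Activity was fitted bidirectionally against the DMSO negative control as baseline.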

[4] = read-out: Interleukin-8 (IL8), CXCL8 (gene 3576); assay: BSK_hDFCGF_IL8: BioMAP Diversity Plus: hDFCGF Assay for Interleukin-8 (IL8) Biomarker Activity (AID 2283058); settings: primary human foreskin fibroblasts; actives raise or lower the signal
How it was run: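 Cells used are human skin primary fibroblasts. Chemical is added, cultures run 24 h, then IL-8 is quantified by ELISA, and gain or loss versus DMSO control is fitted in both directions.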

[5] = BSK_hDFCGF_Proliferation: Cell Proliferation Assessment in the BioMAP Diversity Plus: hDFCGF Assay (AID 2283059); settings: primary human foreskin fibroblasts;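 also: curves fitted for both rise and fall of signal versus DMSO baseline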
How it was run: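 Steps: dose primary human dermal fibroblasts (foreskin); […] fix in 10% TCA; stain with 0.1% SRB; read 560 nm; fit gain or loss of signal against DMSO.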

[6] = read-out: Macrophage colony-stimulating factor (MCSF), CSF1 (gene 1435); assay: BSK_hDFCGF_MCSF: BioMAP Diversity Plus: hDFCGF Assay for Macrophage colony-stimulating factor (MCSF) Biomarker Activity (AID 2283060); settings: primary human foreskin fibroblasts; actives raise or lower the signal
How it was run: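 Primary human foreskin fibroblasts dosed with chemical; 24 h later, M-CSF quantified by ELISA; curves fitted in both directions vs DMSO negative control.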

[7] = BSK_hDFCGF_SRB: Viability Assessment in the BioMAP Diversity Plus: hDFCGF Assay (AID 2283061); settings: primary human foreskin fibroblasts;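 also: cells exposed to compound for 24 h before the read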
How it was run: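 Readout is SRB absorbance at 560 nm, reflecting total protein in parallel cultures of human foreskin fibroblasts harvested 24 h after chemical dosing. Activity was fitted bidirectionally relative to DMSO.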

[8] = read-out: TIMP metallopeptidase inhibitor 1 (TIMP1), TIMP1 (gene 7076); assay: BSK_hDFCGF_TIMP1: BioMAP Diversity Plus: hDFCGF Assay for TIMP metallopeptidase inhibitor 1 (TIMP1) Biomarker Activity (AID 2283062); settings: primary human foreskin fibroblasts; actives raise or lower the signal
How it was run: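 Human skin fibroblasts (primary), hDFCGF system; compound exposure 24 h; TIMP-1 by ELISA; bidirectional fit vs DMSO negative control; overt cytotoxicity by SRB in parallel wells.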

[9] = read-out: Monokine induced gamma interferon (MIG), CXCL9 (gene 4283); assay: BSK_hDFCGF_MIG: BioMAP Diversity Plus: hDFCGF Assay for Monokine induced gamma interferon (MIG) Biomarker Activity (AID 2283063); settings: primary human foreskin fibroblasts; actives raise or lower the signal
How it was run: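 Chemicals were added to primary human foreskin fibroblast cultures, which were sampled 24 h later. MIG levels were then quantified by ELISA and responses fitted in both directions relative to DMSO.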

[10] = read-out: Matrix Metallopeptidase 1 (MMP1), MMP1 (gene 4312); assay: BSK_hDFCGF_MMP1: BioMAP Diversity Plus: hDFCGF Assay for Matrix Metallopeptidase 1 (MMP1) Biomarker Activity (AID 2283064); settings: primary human foreskin fibroblasts; actives raise or lower the signal
How it was run: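 Primary human foreskin fibroblasts in the hDFCGF system were dosed with test chemical, and MMP1 was measured by ELISA 24 h later. Values come from bidirectional curve fitting against the DMSO baseline.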

[11] = read-out: Vascular cell adhesion molecule 1 (VCAM1), VCAM1 (gene 7412); assay: BSK_hDFCGF_VCAM1: BioMAP Diversity Plus: hDFCGF Assay for Vascular cell adhesion molecule 1 (VCAM1) Biomarker Activity (AID 2283065); settings: primary human foreskin fibroblasts; actives raise or lower the signal;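 as to AC50: VCAM-1 protein level quantified by ELISA after 24 h chemical exposure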
How it was run: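 Human foreskin fibroblast primary cells, chemical exposure 24 h; VCAM-1 by ELISA; bidirectional fit, DMSO = negative control/baseline.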

[12] = read-out: Plasminogen activator inhibitor-1 (PAI1), SERPINE1 (gene 5054); assay: BSK_hDFCGF_PAI1: BioMAP Diversity Plus: hDFCGF Assay for Plasminogen activator inhibitor-1 (PAI1) Biomarker Activity (AID 2283066); settings: primary human foreskin fibroblasts; actives raise or lower the signal
How it was run: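 Human foreskin fibroblasts in the hDFCGF system were dosed with compound for 24 h; PAI-1 was quantified by ELISA. Bidirectional curve fitting used DMSO as negative control and baseline.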

[13] = read-out: Intercellular Adhesion Molecule 1 (ICAM1), ICAM1 (gene 3383); assay: BSK_KF3CT_ICAM1: BioMAP Diversity Plus: KF3CT Assay for Intercellular Adhesion Molecule 1 (ICAM1) Biomarker Activity (AID 2283067); settings: primary human keratinocytes with fibroblasts; actives raise or lower the signal
How it was run: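 ICAM-1 levels are measured by ELISA 24 h after dosing a primary human co-culture of keratinocytes and foreskin fibroblasts. Activity in either direction is fitted relative to DMSO vehicle.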

[14] = read-out: Interferon-gamma inducible Protein 10 (IP10), CXCL10 (gene 3627); assay: BSK_KF3CT_IP10: BioMAP Diversity Plus: KF3CT Assay for Interferon-gamma inducible Protein 10 (IP10) Biomarker Activity (AID 2283068); settings: primary human keratinocytes with fibroblasts; actives raise or lower the signal
How it was run: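 KF3CT co-culture (keratinocytes + foreskin fibroblasts), 24 h compound, IP-10 by ELISA; bidirectional fit vs DMSO baseline.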

[15] = BSK_KF3CT_SRB: Viability Assessment in the BioMAP Diversity Plus: KF3CT Assay (AID 2283069); settings: primary human keratinocytes with fibroblasts;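 also: total protein by sulforhodamine B staining as a cytotoxicity measure; read 24 h after compound addition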
How it was run: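 Human primary keratinocyte plus foreskin fibroblast co-culture exposed to chemicals for 24 h. Total protein measured by 0.1% sulforhodamine B staining after 10% TCA fixation, read at 560 nm; bidirectional fitting versus DMSO baseline.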

[16] = read-out: Interleukin-1 alpha (IL1a), IL1A (gene 3552); assay: BSK_KF3CT_IL1a: BioMAP Diversity Plus: KF3CT Assay for Interleukin-1 alpha (IL1a) Biomarker Activity (AID 2283070); settings: primary human keratinocytes with fibroblasts; actives raise or lower the signal
How it was run: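 Human keratinocyte plus foreskin fibroblast primary co-culture, sampled 24 h after chemical dosing. IL-1a measured by ELISA; responses fitted bidirectionally against DMSO baseline (negative control), so gain or loss of signal both count.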

[17] = read-out: TIMP metallopeptidase inhibitor 2 (TIMP2), TIMP2 (gene 7077); assay: BSK_KF3CT_TIMP2: BioMAP Diversity Plus: KF3CT Assay for TIMP metallopeptidase inhibitor 2 (TIMP2) Biomarker Activity (AID 2283071); settings: primary human keratinocytes with fibroblasts; actives raise or lower the signal
How it was run: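 Human primary keratinocyte/foreskin fibroblast co-culture dosed with chemical and sampled at 24 h. TIMP-2 levels quantified by ELISA; bidirectional fitting against DMSO negative control as baseline.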

[18] = read-out: Transforming growth factor beta 1 (TGFb1), TGFB1 (gene 7040); assay: BSK_KF3CT_TGFb1: BioMAP Diversity Plus: KF3CT Assay for Transforming growth factor beta 1 (TGFb1) Biomarker Activity (AID 2283072); settings: primary human keratinocytes with fibroblasts; actives raise or lower the signal
How it was run: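 Human keratinocyte plus foreskin fibroblast primary co-culture, dosed with chemical for 24 h. TGF-b1 quantified by ELISA. Activity fitted bidirectionally against DMSO negative control as baseline.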

[19] = read-out: C-C motif chemokine 2 (Homo sapiens) (UniProt P13500); assay: BSK_KF3CT_MCP1: BioMAP Diversity Plus: KF3CT Assay for Monocyte Chemoattractant Protein 1 (MCP1/CCL2) Biomarker Activity (AID 2283073); settings: primary human keratinocytes with fibroblasts; actives raise or lower the signal
How it was run: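 ELISA readout of MCP-1 after 24 h chemical dosing of a human skin primary co-culture of keratinocytes and foreskin fibroblasts. Activity was fitted in both directions against DMSO.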

[20] = read-out: Matrix Metallopeptidase 9 (MMP9), MMP9 (gene 4318); assay: BSK_KF3CT_MMP9: BioMAP Diversity Plus: KF3CT Assay for Matrix Metallopeptidase 9 (MMP9) Biomarker Activity (AID 2283074); settings: primary human keratinocytes with fibroblasts; actives raise or lower the signal
How it was run: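 Keratinocyte plus foreskin fibroblast human primary skin co-culture was dosed with chemical and MMP-9 was quantified by ELISA 24 h later. Bidirectional curve fitting used DMSO as negative control and activity baseline.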

Measured: AC50

CCOC(=O)CCN(SN(C)C(=O)Oc1cccc2c1OC(C)(C)C2)C(C)C
active: [1] 20 µM | [2] 4.31 µM | [5] 15.2 µM | [6] 26 µM | [7] 31 µM | [8] 33.5 µM | [9] 29.9 µM | [11] 29.7 µM | [12] 28.7 µM
inactive: all other assays above

CCCCOC(=O)COC(=O)c1ccccc1C(=O)OCCCC
active: [5] 20 µM | [11] 26.6 µM
inactive: [1] | [2] | [3] | [4] | [5] | [6] | [7] | [8] | [9] | [10] | [11] | [12] | [13] | [14] | [15] | [16] | [17] | [19] | [20]

Clc1cccc(Cl)c1
inactive: all assays above
